Data as given in PubChem BioAssay AID1159580 (chemical genetic matrix, 2015).
Among all 5,500 compounds or so, about 2,000 (36%) were called active. Not shown: some 18% with an inconclusive outcome. Rule as the data show it: active = normalized growth mostly below about 0.91 (no sharp cut-off); inconclusive = no clear call, values can overlap the other calls; inactive = mostly above about 0.92. The list shows a part of the results.

Assay: chemical genetic growth profiling, strain panel (AID 1159580);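 also: tested at 20 µM; growth read once vehicle control cultures reached saturation at 30 °C; 1 = growth at the plate median or of vehicle wells; lower values mean less growth of the strain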
Conditions: growth OD

Measured: normalized growth

O=C1NS(=O)(=O)c2ccccc21
inactive: S. cerevisiae deletion strains, locus YJR066W, strain TOR1, active compounds read low 0.939 | S. cerevisiae deletion strains, locus YKL009W, strain mrt4, active compounds read low 0.988 | S. cerevisiae deletion strains, locus YKL068W, active compounds read low 1 | S. cerevisiae deletion strains, locus YKL085W, strain MDH1 (second series), active compounds read low 0.994 | S. cerevisiae deletion strains, locus YKL085W, strain MDH1, active compounds read low 0.994 | S. cerevisiae deletion strains, locus YKL160W, strain elf1, active compounds read low 0.991 | S. cerevisiae deletion strains, locus YKL190W, strain CNB1, active compounds read low 1.01 | S. cerevisiae deletion strains, locus YKR001C, strain vps1, active compounds read low 0.996 | S. cerevisiae deletion strains, locus YKR026C, strain gcn3, active compounds read low 1.03 | S. cerevisiae deletion strains, locus YKR091W, strain srl3, active compounds read low 1.01 | S. cerevisiae deletion strains, locus YLL001W, strain dnm1, active compounds read low 0.986 | S. cerevisiae deletion strains, locus YLL026W, active compounds read low 1.02 | S. cerevisiae deletion strains, locus YLL041C, strain sdh2, active compounds read low 1.02 | S. cerevisiae deletion strains, locus YLR027C, strain aat2, active compounds read low 1.02 | S. cerevisiae deletion strains, locus YLR039C, strain RIC1, active compounds read low 1.01 | S. cerevisiae deletion strains, locus YLR058C, strain SHM2, active compounds read low 1.02 | S. cerevisiae deletion strains, locus YLR102C, strain apc9, active compounds read low 0.979 | S. cerevisiae deletion strains, locus YLR113W, strain HOG1, active compounds read low 0.978 | S. cerevisiae deletion strains, locus YLR221C, strain rsa3, active compounds read low 1.06 | S. cerevisiae deletion strains, locus YLR258W, strain gsy2, active compounds read low 1.03 | S. cerevisiae deletion strains, locus YLR262C, strain YPT6 (second series), active compounds read low 1.01 | S. cerevisiae deletion strains, locus YLR262C, strain YPT6, active compounds read low 1.02 | S. cerevisiae deletion strains, locus YLR268W, strain sec22, active compounds read low 0.978 | S. cerevisiae deletion strains, locus YLR320W, strain mms22, active compounds read low 1.06 | S. cerevisiae deletion strains, locus YLR330W, strain CHS5, active compounds read low 1 | S. cerevisiae deletion strains, locus YLR342W, strain FKS1 (second series), active compounds read low 0.968 | S. cerevisiae deletion strains, locus YLR342W, strain FKS1, active compounds read low 1.03 | S. cerevisiae deletion strains, locus YLR357W, strain rsc2, active compounds read low 1.01 | S. cerevisiae deletion strains, locus YLR370C, strain arc18, active compounds read low 1.02 | S. cerevisiae deletion strains, locus YLR371W, strain rom2, active compounds read low 0.983 | S. cerevisiae deletion strains, locus YLR384C, strain iki3, active compounds read low 1.04 | S. cerevisiae deletion strains, locus YLR418C, strain cdc73, active compounds read low 0.989 | S. cerevisiae deletion strains, locus YML016C, strain PPZ1, active compounds read low 1.01 | S. cerevisiae deletion strains, locus YML032C, strain rad52, active compounds read low 0.986 | S. cerevisiae deletion strains, locus YML120C, strain ndi1, active compounds read low 0.995 | S. cerevisiae deletion strains, locus YML124C, strain tub3, active compounds read low 0.999 | S. cerevisiae deletion strains, locus YMR058W, strain fet3, active compounds read low 1.03 | S. cerevisiae deletion strains, locus YMR078C, strain ctf18, active compounds read low 0.989 | S. cerevisiae deletion strains, locus YMR125W, strain sto1, active compounds read low 0.999 | S. cerevisiae deletion strains, locus YMR129W, active compounds read low 1.02 | S. cerevisiae deletion strains, locus YMR205C, strain PFK2, active compounds read low 1.03 | S. cerevisiae deletion strains, locus YMR223W, strain ubp8, active compounds read low 0.985 | S. cerevisiae deletion strains, locus YMR231W, strain pep5, active compounds read low 1.02 | S. cerevisiae deletion strains, locus YMR307W, strain GAS1, active compounds read low 0.935 | S. cerevisiae deletion strains, locus YNL067W, strain RPL9B, active compounds read low 1.01 | S. cerevisiae deletion strains, locus YNL071W, strain lat1, active compounds read low 1.01 | S. cerevisiae deletion strains, locus YNL153C, strain GIM3, active compounds read low 1.03 | S. cerevisiae deletion strains, locus YNL183C, strain NPR1, active compounds read low 0.931 | S. cerevisiae deletion strains, locus YNL209W, strain ssb2, active compounds read low 1 | S. cerevisiae deletion strains, locus YNL233W, strain BNI4, active compounds read low 1.02 | S. cerevisiae deletion strains, locus YNL248C, strain rpa49, active compounds read low 1.08 | S. cerevisiae deletion strains, locus YNL250W, strain rad50, active compounds read low 0.985 | S. cerevisiae deletion strains, locus YNL271C, strain bni1, active compounds read low 0.986 | S. cerevisiae deletion strains, locus YNL298W, strain CLA4, active compounds read low 0.987 | S. cerevisiae deletion strains, locus YNL307C, strain MCK1, active compounds read low 0.99 | S. cerevisiae deletion strains, locus YNL322C, strain KRE1 (second series), active compounds read low 1.02 | S. cerevisiae deletion strains, locus YNR049C, strain mso1, active compounds read low 1.02 | S. cerevisiae deletion strains, locus YNR052C, strain pop2, active compounds read low 0.981 | S. cerevisiae deletion strains, locus YOL006C, strain TOP1, active compounds read low 1.08 | S. cerevisiae deletion strains, locus YOL012C, strain htz1 1.16 | S. cerevisiae deletion strains, locus YOL147C, strain pex11, active compounds read low 0.992 | S. cerevisiae deletion strains, locus YOR001W, strain rrp6, active compounds read low 1.06 | S. cerevisiae deletion strains, locus YOR061W, strain CKA2, active compounds read low 1.02 | S. cerevisiae deletion strains, locus YOR069W, strain VPS5, active compounds read low 1.01 | S. cerevisiae deletion strains, locus YOR070C, strain gyp1, active compounds read low 1.02 | S. cerevisiae deletion strains, locus YOR080W, strain dia2, active compounds read low 1.03 | S. cerevisiae deletion strains, locus YOR083W, strain WHI5, active compounds read low 0.981 | S. cerevisiae deletion strains, locus YOR106W, strain vam3, active compounds read low 0.977 | S. cerevisiae deletion strains, locus YOR136W, strain idh2, active compounds read low 0.986 | S. cerevisiae deletion strains, locus YOR144C, strain elg1, active compounds read low 0.993 | S. cerevisiae deletion strains, locus YOR184W, strain ser1, active compounds read low 0.987 | S. cerevisiae deletion strains, locus YOR231W, strain MKK1, active compounds read low 0.985 | S. cerevisiae deletion strains, locus YOR265W, strain rbl2, active compounds read low 1.03 | S. cerevisiae deletion strains, locus YOR270C, strain vph1, active compounds read low 1.06 | S. cerevisiae deletion strains, locus YOR290C, strain snf2, active compounds read low 0.963 | S. cerevisiae deletion strains, locus YOR316C, strain cot1, active compounds read low 0.983 | S. cerevisiae deletion strains, locus YPL051W, strain arl3, active compounds read low 1.02 | S. cerevisiae deletion strains, locus YPL078C, strain atp4, active compounds read low 0.98 | S. cerevisiae deletion strains, locus YPL106C, strain sse1, active compounds read low 0.997 | S. cerevisiae deletion strains, locus YPL240C, strain hsp82, active compounds read low 1.01 | S. cerevisiae deletion strains, locus YPL241C, strain CIN2, active compounds read low 1 | S. cerevisiae deletion strains, locus YPL256C, strain CLN2, active compounds read low 0.979 | S. cerevisiae deletion strains, locus YPR119W, strain clb2, active compounds read low 0.982 | S. cerevisiae deletion strains, locus YPR141C, strain kar3, active compounds read low 0.982 | S. cerevisiae deletion strains, locus YPR163C, strain tif3, active compounds read low 0.986 | S. cerevisiae deletion strains, locus YPR167C, strain met16, active compounds read low 0.984 | S. cerevisiae deletion strains, strain wtn01, active compounds read low 0.974 | S. cerevisiae strains, strain wild type, active compounds read low 1.01
